The full ranking holds about 33,000 sequences; the median of “E-score (-0.5 to 0.5)” is about -0.032, and the highest 2% start at about 0.36. Many of the other results were omitted from the sample, so the highest values are more common in it than they were.

This experiment concerns the target T1, Sko1 (UniProt Q02100).
T1 sequence: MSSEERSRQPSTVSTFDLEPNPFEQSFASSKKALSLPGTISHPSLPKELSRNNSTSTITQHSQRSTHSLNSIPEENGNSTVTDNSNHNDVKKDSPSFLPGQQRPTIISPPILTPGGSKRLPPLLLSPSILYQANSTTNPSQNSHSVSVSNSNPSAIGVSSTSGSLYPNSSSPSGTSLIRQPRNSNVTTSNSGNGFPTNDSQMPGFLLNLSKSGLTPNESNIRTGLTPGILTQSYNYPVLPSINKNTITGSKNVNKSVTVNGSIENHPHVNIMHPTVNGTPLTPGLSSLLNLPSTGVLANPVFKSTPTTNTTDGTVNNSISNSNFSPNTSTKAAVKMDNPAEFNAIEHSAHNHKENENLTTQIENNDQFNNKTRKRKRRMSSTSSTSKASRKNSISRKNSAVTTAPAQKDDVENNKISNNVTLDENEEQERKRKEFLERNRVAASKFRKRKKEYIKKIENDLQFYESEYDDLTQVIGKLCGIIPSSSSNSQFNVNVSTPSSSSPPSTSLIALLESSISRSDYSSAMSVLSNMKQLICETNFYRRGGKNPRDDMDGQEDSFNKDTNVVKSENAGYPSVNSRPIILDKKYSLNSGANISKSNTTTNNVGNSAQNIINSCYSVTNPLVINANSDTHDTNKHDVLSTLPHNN
Put plainly: PBM E-score (8-mer binding enrichment) (E-score (-0.5 to 0.5)); higher = stronger / more preferred TF binding. The conditions noted are these: protein concentration: 200 nM; construct: GST-full length. Here is the method:
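Universal 'all 10-mer' protein binding microarrays (Agilent AMADID 015681) probed with GST-tagged S. cerevisiae TFs (full-length or DBD) made by in vitro transcription/translation (PURExpress), about 100-200 nM. Bound TF was detected with fluorescent anti-GST. Each ungapped 8-mer (which stands for itself and its reverse complement) is scored by the PBM enrichment score (E-score), a modified Wilcoxon-Mann-Whitney statistic from -0.5 to +0.5, computed with the Universal PBM Analysis Suite. Scale: above 0.35 generally sequence-specific binding.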
For GTAATTAA, the “PBM E-score” value is 0.237.
Then TACACGGA, with 0.142; and GAGTATAC, with 0.192; and CGATGACC, with 0.0462.
CATTGTTA: the “PBM E-score” value is 0.108.
Regarding CGTCAGAC, the “PBM E-score” value turned out to be 0.394.
TCTCGTAA: the “PBM E-score” value is 0.276.
CTTACGTA: the “PBM E-score” value turned out to be 0.489.
For the sequence ATTCCATG, the “PBM E-score” value was found to be -0.0675.
In the case of GACGTTAC, the “PBM E-score” value was determined as 0.365.
As for ATCGTCTC, the “PBM E-score” value is -0.0603.
Then CGGTGACA, with -0.0125; and TCGCTTAA, with -0.0032; and TGTCGTAA, with 0.412.
Then CATACGTC, with 0.466.
For GTGACGAA, the “PBM E-score” value is 0.446.
Regarding ACGCGTAA, the “PBM E-score” value is 0.382.
Then ATGTAATG, with 0.321; and GGGCAGAC, with -0.242; and ACATCAGT, with 0.179.
As for ACGTAGGA, the “PBM E-score” value came out at 0.446.
Take GGACATAA: the “PBM E-score” value is 0.0688.
On to ACGCAGCC, for which the “PBM E-score” value came to 0.0962.
Regarding AATTCGTA, the “PBM E-score” value was determined as 0.386.
CCTCATAG: the “PBM E-score” value is 0.1.
Then GTCTATGA, with 0.238; and CGACCTTC, with -0.189.
ACGTTTAA: the “PBM E-score” value was found to be 0.406.
CTACGTAC: the “PBM E-score” value came to 0.449.
Then AGGCTTGA, with -0.0134.
As to ACTACGGC, the “PBM E-score” value was -0.0407.
Then ACGTACGT, with 0.473; and ATATTACA, with 0.175.
With AACTTTAC, the “PBM E-score” value was 0.171.
CACTACCA: the “PBM E-score” value stood at -0.029.
Then AAAGATGG, with -0.0167.
Consider AGCACGAG, for which the “PBM E-score” value was found to be -0.0498.
As for AATGCGTC, the “PBM E-score” value stood at 0.185.
In the case of AACGCGTA, the “PBM E-score” value was determined as 0.287.
Then CGGCGTCA, with 0.241; and AAACCGAG, with -0.175.
For GTAGTTGA, the “PBM E-score” value is 0.173.
Turning to CTTTTTAA, the “PBM E-score” value is 0.112.
On to ACCGTACT, for which the “PBM E-score” value is 0.00383.
Consider CACCAATG, for which the “PBM E-score” value is 0.00918.
Turning to ACCAGAGT, the “PBM E-score” value is -0.256.
On to AGGTAAAT, for which the “PBM E-score” value was 0.131.
Then CTCCAAGA, with -0.189; and ACCAACTG, with -0.0438; and CCTTACCC, with -0.149.
As to AGGCGTCA, the “PBM E-score” value was 0.256.
As to CTTATGAA, the “PBM E-score” value was -0.0245.
On to AAGTACCT, for which the “PBM E-score” value came to -0.0422.
For GTGTGAGA, the “PBM E-score” value was 0.0436.
Take AGATTTCG: the “PBM E-score” value was determined as 0.114.
Turning to TATCAGCA, the “PBM E-score” value was determined as 0.0232.
With CGTAATCC, the “PBM E-score” value worked out at 0.405.
As to CTGATGTA, the “PBM E-score” value is 0.255.
In the case of CCACGTGC, the “PBM E-score” value is 0.341.
For the sequence GAACGTCC, the “PBM E-score” value is 0.117.
Then GAGTAATA, with 0.183; and AACTCTCA, with 0.0877; and GACGTTTA, with 0.386.
For CACGTATC, the “PBM E-score” value worked out at 0.393.
Consider GGCTCACA, for which the “PBM E-score” value is -0.118.
On to AATGACTA, for which the “PBM E-score” value was 0.0941.
Turning to ATGCCGTG, the “PBM E-score” value is -0.111.
Take ACACATAA: the “PBM E-score” value was 0.262.
CACCTTCG: the “PBM E-score” value was -0.136.
For the sequence CCGTCGTA, the “PBM E-score” value was 0.11.
Consider ACTCAAAC, for which the “PBM E-score” value worked out at 0.0881.
On to GGACGTAC, for which the “PBM E-score” value is 0.275.
For CTTACTTA, the “PBM E-score” value was 0.0934.
As to GACGTAAA, the “PBM E-score” value worked out at 0.456.
Then ATGACGGG, with 0.338; and CGTCACTC, with 0.418; and ACCACAAA, with 0.0563.
As to ATTGTTAG, the “PBM E-score” value came to 0.0985.
Then AGCGGTTG, with -0.0753.
Take AGTGGGGA: the “PBM E-score” value is -0.201.
In the case of GCGTGTTA, the “PBM E-score” value is 0.114.
With ACGTCGCG, the “PBM E-score” value amounted to 0.356.
For GAAATTAC, the “PBM E-score” value is 0.323.
Consider ACGCAGAC, for which the “PBM E-score” value was determined as 0.0967.
Consider AGGTCACT, for which the “PBM E-score” value came out at -0.0104.
For the sequence AATCCCGA, the “PBM E-score” value stood at 0.105.

The record behind these values is the supplement of paper PMC3334620.
